The sample as a whole holds a higher share of hits than the screen did.
RT RNaseH block: blocks HIV-1 RNase H cleavage of RNA/DNA duplex; P04585; RT-RNase H RNA/DNA duplex cleavage, fluorescence; inhibition, % at 10 µM; actives 1.9% (n = 65,000); AID 565; in the data active = inhibition above about 50%
RmlC RmlD mix: mixture blocks RmlC and RmlD coupled enzyme activity; RmlC/RmlD coupled enzyme inhibition, 384-well mixture HTS; inhibition, % at 5.5 µM; actives 0.39% (n = 110,000); AID 1532; in the data active = inhibition above about 30%, passing the limit was not always enough
RmlCD fluor art: shows fluorescent artifact in RmlC/RmlD assay, dose-response counter-screen; RmlC/RmlD assay fluorescence artifact counter-screen; AID 1696; calls only; shares compounds with RmlC RmlD mix; actives 96% (n = 360); call rule not given here;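 note: compound alone with no enzyme and no substrates present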
Starred values were filed as active, the others as inactive; · = no result given; + = active, no number.

SMILES | RT RNaseH block | RmlC RmlD mix | RmlCD fluor art
Cc1ccc(-c2nnc3sc(-c4ccc5c(c4)OCCO5)nn23)cc1 | 1 | · | ·
CCOC(=O)CSC1=C(C#N)C(c2ccccc2F)C(C(C)=O)=C(C)N1 (stereo not drawn) | 1 | 7 | ·
CCN(CC)c1ccc(N=Cc2c(O)n(CCC3=CCCCC3)c(=O)[nH]c2=O)cc1 | 18 | 2 | ·
Cc1ccc(-n2ncc3c2ncn2c(C)nnc32)cc1C | -8 | -12 | ·
CC(=O)Oc1ccc2cc(-c3nc4ccccc4n3C)c(=O)oc2c1 | -2 | · | +
O=C1OCC2OC(O)C(O)C(O)C2OC(=O)c2cc(O)c(O)c(O)c2-c2c(O)c(O)c3oc(=O)c4c(c(O)c(O)c5oc(=O)c2c3c54)-c2c1cc(O)c(O)c2O (stereo not drawn) | · | 35* | +
Cc1ccc(Cn2c(C3CCCN3c3nc(-c4cc(Cl)c(N)c(Cl)c4)cs3)nc3cc(Cl)c(Cl)cc32)cc1 (stereo not drawn) | · | -31 | ·
COC(=O)c1ccc2c(c1)N(Cc1nc(-c3cccc(Cl)c3)oc1C)C(=O)C1CCCN21 (stereo not drawn) | 20 | · | ·
CCc1ccc(N/C(SC)=C(/C#N)C(N)=O)cc1 | -18 | -3 | ·
Cc1cccc(-c2nc(CN3CCCC(C(=O)NC4CCCCCC4)C3)c(C)o2)c1 (stereo not drawn) | 6 | 3 | ·
Cc1cccnc1NC1OC(=O)c2ccccc21 (stereo not drawn) | · | 3 | ·
Cc1cccc(-n2c(=O)c(C#N)cc3c(=O)n4ccccc4nc32)c1 | · | 83* | +
CC(=O)Nc1c(OC(C)=O)ccc2c(C)cc(=O)oc12 | -16 | + | +
